Experimental data taken from PubChem BioAssay.
The source made the active and inactive calls. The rule behind the calls is not given here.

Each compound was assayed against Pantothenate synthetase (Mycobacterium tuberculosis (strain ATCC 25618 / H37Rv)) (UniProt P9WIL5) (assay: Coupled enzyme confirmation of inhibitors against recombinant Mtb PanC (AID 375;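 note: 0% = full reaction with vehicle and 100% = no enzyme background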)). Conditions: coupled enzyme assay; at 10 µM, stronger effect = higher value.
Pantothenate synthetase (Mycobacterium tuberculosis (strain ATCC 25618 / H37Rv)), sequence (P9WIL5 whole entry, looked up): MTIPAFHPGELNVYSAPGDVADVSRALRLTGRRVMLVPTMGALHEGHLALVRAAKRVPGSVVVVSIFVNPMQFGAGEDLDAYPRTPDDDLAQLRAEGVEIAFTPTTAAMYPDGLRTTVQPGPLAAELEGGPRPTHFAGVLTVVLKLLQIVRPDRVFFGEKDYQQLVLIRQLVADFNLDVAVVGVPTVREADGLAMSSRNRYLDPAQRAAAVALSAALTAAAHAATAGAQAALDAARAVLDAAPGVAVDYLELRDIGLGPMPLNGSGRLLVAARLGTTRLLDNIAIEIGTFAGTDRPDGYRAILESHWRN

| SMILES | inhibition |
| --- | --- |
| Cc1ccc(-c2cn3cccnc3n2)cc1NC(=O)c1ccc(Br)o1 | 0% (inactive) |
| CC(=O)c1ccc(NC(=O)CCc2c(C)nc3ncnn3c2C)cc1 | 4% (inactive) |
| O=C(c1cc2nc(-c3ccco3)cc(C(F)(F)F)n2n1)N1CCN(c2ccccn2)CC1 | 6% (inactive) |
| CCC(=O)N1CCNC(=O)C1CC(=O)Nc1ccc(C)c(Cl)c1 (configuration not stated) | 0% (inactive) |
| CCCn1nc(CC(=O)O)c2ccccc2c1=O | 0% (inactive) |
| CN=C(C)C1=C(O)C(C(=O)OC)C(C)(C)CC1=O (configuration not stated) | 0% (inactive) |
| CCOC(=O)C1=C(C)NC(SC(C)=O)=NC1c1ccc(OC(C)=O)c(OC)c1 (configuration not stated) | 4% (inactive) |
| Cc1nc2ccc(S(=O)(=O)NCC(=O)O)cc2s1 | 4% (inactive) |
| CN(C)Cc1cn(CCC(=O)O)c2ccccc12 | 1% (inactive) |
| CN1CCN(CCCN2c3ccccc3Sc3ccc(Cl)cc32)CC1 | 0% (inactive) |
| CCOC(=O)c1ccc(NS(=O)(=O)c2ccc(SC)cc2)cc1 | 0% (inactive) |
| Cc1csc(SCCn2c(N3CCCC3)nc3c2c(=O)[nH]c(=O)n3C)n1 | 0% (inactive) |
| Cc1onc(-c2ccccc2)c1C(=O)NCc1cccnc1 | 10% (inactive) |
| CCCOc1ccc(C2C(C(=O)c3ccc(C)o3)=C(O)C(=O)N2Cc2cccnc2)cc1 (configuration not stated) | 10% (inactive) |
| CCCC(=O)Nc1ccc(NC(=O)c2cccs2)cn1 | 5% (inactive) |
| O=S(=O)(Nc1nc2ccccc2nc1NCc1ccco1)c1ccc(Cl)cc1 | 0% (inactive) |
| CCOC(=O)N(C)c1ccc(C(O)(C(F)(F)F)C(F)(F)F)cc1 | 0% (inactive) |
